# PubChem BioAssay AID488969 (Vanderbilt High Throughput Screening Facility, 2010)
# The full ranking holds about 110,000 compounds; the median of “z-score” is about -0.1, and the highest 2% start at about 2. What follows is part of a selection rich in the highest values, with near analogues and random picks from the rest. Calls of active or inactive are those of the source.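 The calls were made as follows: active = z-score in the third read window above 3 or below -3; inactive = the rest.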
# Molecular target: Metabotropic glutamate receptor 8 (Rattus norvegicus) (UniProt P70579)
# Experiment: rat mGluR8 modulators via GIRK flux, primary screen, cell-based, thallium flux, HTS (AID 488969)
# Details: HEK293 rat mGluR8, GIRK (G protein-gated inwardly rectifying potassium channel) thallium flux, FluoZin2; at 10 µM; stronger effect = higher value; submaximal glutamate (EC20) added with thallium
# Chain of Metabotropic glutamate receptor 8 (Rattus norvegicus) (P70579 whole entry, looked up): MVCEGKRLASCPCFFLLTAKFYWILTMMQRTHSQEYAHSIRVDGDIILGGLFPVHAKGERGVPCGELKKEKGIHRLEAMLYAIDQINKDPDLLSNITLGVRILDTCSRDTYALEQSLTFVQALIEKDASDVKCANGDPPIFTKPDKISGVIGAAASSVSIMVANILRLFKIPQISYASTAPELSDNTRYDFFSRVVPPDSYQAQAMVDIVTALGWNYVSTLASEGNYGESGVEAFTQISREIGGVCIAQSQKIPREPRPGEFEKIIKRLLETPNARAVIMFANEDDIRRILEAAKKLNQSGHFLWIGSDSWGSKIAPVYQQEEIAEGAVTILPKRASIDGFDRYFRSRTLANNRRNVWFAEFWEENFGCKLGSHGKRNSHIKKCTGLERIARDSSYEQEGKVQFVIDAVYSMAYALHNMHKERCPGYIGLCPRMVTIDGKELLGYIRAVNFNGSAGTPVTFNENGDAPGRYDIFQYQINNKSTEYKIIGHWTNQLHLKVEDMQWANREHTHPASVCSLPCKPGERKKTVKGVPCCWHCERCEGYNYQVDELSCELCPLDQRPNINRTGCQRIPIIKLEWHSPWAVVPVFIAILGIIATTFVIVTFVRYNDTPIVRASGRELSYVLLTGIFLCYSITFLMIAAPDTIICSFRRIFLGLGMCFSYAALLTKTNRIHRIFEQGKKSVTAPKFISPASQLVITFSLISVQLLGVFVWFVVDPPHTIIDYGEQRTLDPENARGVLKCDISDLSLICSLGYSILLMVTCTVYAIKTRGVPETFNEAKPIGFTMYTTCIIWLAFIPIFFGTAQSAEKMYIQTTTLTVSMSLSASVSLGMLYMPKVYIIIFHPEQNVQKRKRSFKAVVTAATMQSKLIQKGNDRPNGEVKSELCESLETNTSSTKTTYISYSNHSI
row,SMILES,z-score
1,Cc1scc(-c2n[nH]c(=S)n2C(C)c2ccccc2)c1C (configuration not stated),-1.43
2,COc1ccc(N2CCN(CCCNC(=O)Nc3ccccc3)CC2)cc1,0.121
3,O=C1c2ccccc2C(Nc2ccc3c(c2)OCCO3)N1c1ccccn1 (configuration not stated),0.814
4,Cc1nc(C)c(C(=O)N/N=C/c2cn(C)c3ccccc23)s1,0.0943
5,O=C(NCCOCCOCCNC(=O)c1cccnc1)c1cccnc1,0.119
6,CC(c1ccco1)N(C(=O)c1ccccc1NS(=O)(=O)c1ccc(Cl)cc1)c1ccccn1 (configuration not stated),-0.362
7,COc1cc2c(cc1NC(=O)Nc1ccc(C)cc1)oc1ccccc12,-0.398
8,Cc1ccc(-c2nc3ccccn3c2NC(=O)c2ccco2)cc1,0.65
9,Cc1onc(-c2ccccc2Cl)c1C(=O)NC(=S)NCCc1ccccc1,2.63
10,CC(C)(C)C(=O)NC1(C(F)(F)F)N=C2SCCN2C1=O (configuration not stated),-0.137
11,CCOC(=O)CSc1nnc(Cc2ccccc2)n1-c1cccc(Cl)c1,-0.436
12,COc1cc2c(cc1NC(=O)COc1ccccc1OC)oc1ccccc12,5.54 (active)
13,COC(=O)c1cccc(NC(=S)Nc2cccc(Cl)c2C)c1,0.445
14,O=C(CCC(=O)OCc1ccc(Br)cc1)Nc1ccccc1,-0.0471
15,N#CC(c1ccccc1)c1ccc2c(C(F)(F)F)cc(C(F)(F)F)nc2n1 (configuration not stated),0.135
16,CN(Cc1ccccc1)C(=S)NC(=O)c1ccc(-c2ccccc2)cc1,4.13 (active)
17,CCN(CC)C(=O)C1CCCN(C(=O)Nc2ccc(NC(=O)N3CCCC(C(=O)N(CC)CC)C3)cc2)C1 (configuration not stated),-0.196
18,Cc1ccc2[nH]c3c(=O)n(CCC4=CCCCC4)cnc3c2c1,-0.447
19,O=c1ccc(/C=C/c2ccccc2)nn1Cc1ccc(Cl)cc1Cl,0.353
20,O=C(O)CCCCCNc1nc(=S)[nH]c2ccccc12,0.209
21,CCc1nc(SCC(=O)Nc2nnc(CC)s2)c2c(C)c(C)sc2n1,8.71 (active)
22,CCn1c(SCc2cccc(C)c2)nnc1-c1ccccc1,-0.431
23,CCOc1ccc(NC(=O)CSCC(=O)O)cc1,-0.178

row,SMILES,z-score
1,Cc1ccc(N/C(SCc2ccccc2C)=C(/C#N)C(=O)NCc2ccco2)cc1C,-0.331
2,COc1ccc(S(=O)(=O)N[C@@H](Cc2ccc(Cl)cc2)C(=O)N2CC[C@@]3(O)CCCC[C@H]3C2)cc1,-0.0964
3,O=C(COc1ccccc1)NC(=S)Nc1cccc([N+](=O)[O-])c1,11.8 (active)
4,CCOc1ccccc1N1CCN(C(=S)NC(=O)C23CC4CC(CC(C4)C2)C3)CC1,4.1 (active)
5,C=CCNC(=S)NNC(=O)c1cccc(Br)c1,-0.0521
6,CCCCn1c(N)c(C(=S)NC(=O)CC(C)(C)C)c(=O)n(C)c1=O,9.54 (active)
7,COc1ccccc1N1CCc2c(C)nc3c(OC)cccc3c21,-0.0829
8,Cc1nnc(SCC(=O)N2CC(=O)Nc3ccccc32)n1Cc1ccccc1,-0.151
9,Cc1ccc(NC(=O)COc2cccnc2[N+](=O)[O-])cc1S(=O)(=O)N1CCCCC1,4.45 (active)
10,Cc1ccc(NC(=O)c2csnn2)c(C)c1,0.804
11,N#CC1(P(=O)(c2ccccc2)c2ccccc2)CC1,-0.0596
12,COC(=O)c1ccccc1NC(=O)c1ccc(COc2ccc3c(c2)CCC3)cc1,-0.271
13,CCOC(=O)N1CCC(N2C(=O)c3ccccc3C2Nc2c(C)cccc2C)CC1 (configuration not stated),-0.177
14,Fc1ccc(C2NC(=S)NC3=C2N2CCC3CC2)cc1 (configuration not stated),-0.0689
15,Cc1ccc(NC(=O)c2cc(S(=O)(=O)c3ccccc3)ccc2Cl)cc1,-0.0678
16,COCc1cc(C)nc(Nc2ccc(C)cc2C)c1C#N,-0.225
17,CC(=O)C(Sc1ccc2nnc(-c3ccc(C)cc3)n2n1)C(C)=O,1.78
18,CCn1c(SCC(=O)Nc2nc(-c3ccccc3)cs2)nnc1-c1ccccc1O,-0.347
19,O=C(CNC(=O)c1ccccc1F)NCCOc1cccc(Cl)c1Cl,-0.0129
20,CCc1nc(N)c(C#N)c(-c2cccc3ccccc23)c1C,0.197
21,Cc1cc(N2CCN(c3ccccc3Cl)CC2)n2cc(-c3ccccc3)nc2n1,0.105
22,CCc1nnc(NC(=O)c2cc(-c3ccccc3)nn2-c2ccccc2)s1,0.27
23,COc1ccc(NS(=O)(=O)c2ccc(Br)s2)cc1OC,2.11

row,SMILES,z-score
1,CCc1ccc(NS(=O)(=O)c2cc(OC)ccc2OC)cc1,-0.868
2,COc1cccc(-c2nc(-c3ccc(NC(=O)Cc4ccccc4OC)cc3)no2)c1,0.363
3,CCn1nnc(NC(=O)c2cccnc2Cl)n1,-0.48
4,CC1C/C(=N/N=C2/NC(=O)CS2)CC(C)(C)C1 (configuration not stated),-0.18
5,Fc1cccc2sc(Nc3nnc(-c4ccco4)o3)nc12,16 (active)
6,O=C(c1cnn2c(C(F)(F)F)cc(-c3ccccc3)nc12)N1CCCc2ccccc21,-0.322
7,COCCn1c(C)cc(C(=O)COC(=O)c2ccc(NC(=O)CC#N)cc2)c1C,-0.449
8,CCN(CC)CCn1c(=S)[nH]c2cc(Cl)ccc2c1=O,1.41
9,Cc1ccc(C2c3c(oc4ccc(Cl)cc4c3=O)C(=O)N2CCCN2CCOCC2)o1 (configuration not stated),3.95 (active)
10,CCc1cccc(CC)c1NC(=S)N1CCn2cccc2C1c1cccnc1 (configuration not stated),0.37
11,COc1ccccc1-c1c(C#N)c(SCC(=O)N2CCCC2)nc(C)c1C(N)=O,0.169
12,CCOC(=O)c1cccc(NC(=O)/C(=C\c2ccccc2)NC(=O)c2ccccc2Cl)c1,-0.208
13,CCc1cccc(NC(=O)CSC2=NS(=O)(=O)c3ccccc32)c1,3.52 (active)
14,CCOC(=O)c1ccc(N/C=C2/CCCC(C)C2=O)cc1 (configuration not stated),0.315
15,Nc1nc(CN2CCC(Cc3ccccc3)CC2)nc(Nc2ccccc2)n1,2.39
16,Cn1c(=O)[nH]c(=O)c2c1nc(Br)n2CCCSc1nc2ccccc2o1,-0.621
17,CCC(c1nnnn1CCOC)N(Cc1ccc(C)cc1)Cc1cc2cc(OC)ccc2[nH]c1=O (configuration not stated),0.378
18,CCOC(=O)c1[nH]c2ccc(OC)cc2c1NC(=S)N1CCN(c2ccc(F)cc2)CC1,0.623
19,Cc1nc2ccccc2n1CCc1nc2c3ccccc3nc(=S)n2[nH]1,-0.257
20,COCCNC(=O)CS(=O)Cc1nc(-c2ccc(Cl)cc2)oc1C (configuration not stated),0.00619
21,CCOC(=O)Cc1csc(NC(=O)c2ccc(Br)s2)n1,1.08
